Laboratory results published in PubChem BioAssay (NCATS).
Inconclusive results are not listed. Activity calls are given as the source filed them. Calls follow the shape of the dose curve; as a rule, active = well fitted curve in the direction sought with a large enough effect; inconclusive = small, poorly fitted or top-dose-only effect, or another doubt; inactive = no such curve, though single readings can be large; an effect the other way counts as inactive or inconclusive.

What was measured:
[1] = Quantitative High-Throughput drug screen in 47 multiple myeloma cell lines against the NCATS MIPE library collection: KHM11_PLB cell viability assay (AID 1918962); also: nearly all actives have a fitted effect of over 35% in size
Method in brief: (§1)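 qHTS of the MIPE 4.0 collection: 500 myeloma cells/well, 48 h drug exposure at 37C in 5% CO2, then CellTiter-Glo for 5 min at room temperature before luminescence reading.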

[2] = Quantitative High-Throughput drug screen in 47 multiple myeloma cell lines against the NCATS MIPE library collection: JIM3_ECACC cell viability assay (AID 1918963; also: nearly all actives have a fitted effect of over 35% in size)
Method in brief: as §1

[3] = Quantitative High-Throughput drug screen in 47 multiple myeloma cell lines against the NCATS MIPE library collection: JIM1_ECACC cell viability assay (AID 1918964)
Method in brief: (§2)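 Primary qHTS used for cherry-picking: cells at 500/well, library compounds for 48 h (37C, 5% CO2), luminescent ATP assay.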

[4] = Quantitative High-Throughput drug screen in 47 multiple myeloma cell lines against the NCATS MIPE library collection: INA6_PLB cell viability assay (AID 1918965; also: nearly all actives have a fitted effect of over 55% in size)
Method in brief: (§3)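 Luminescent ATP measurement with CellTiter-Glo gives viability, scaled between DMSO-only wells (100%) and media-only wells (0%). Cells, 500 per well, faced library compounds for 48 hours at 37C.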

[5] = Quantitative High-Throughput drug screen in 47 multiple myeloma cell lines against the NCATS MIPE library collection: H1112_PLB cell viability assay (AID 1918967; also: nearly all actives have a fitted effect of over 30% in size)
Method in brief: as §2

[6] = Quantitative High-Throughput drug screen in 47 multiple myeloma cell lines against the NCATS MIPE library collection: Karpas25_ECACC cell viability assay (AID 1918968; also: nearly all actives have a fitted effect of over 35% in size)
Method in brief: as §2

[7] = Quantitative High-Throughput drug screen in 47 multiple myeloma cell lines against the NCATS MIPE library collection: KMS12BM_JCRB cell viability assay (AID 1918971); also: nearly all actives have a fitted effect of over 35% in size
Method in brief: (§4)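 Myeloma cells (500 per well) were exposed to MIPE 4.0 compounds by pin transfer and incubated 48 hours at 37C, 5% CO2. Viability was read as ATP by CellTiter-Glo luminescence, normalised to DMSO (100%) and media-only (0%) wells.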

[8] = Quantitative High-Throughput drug screen in 47 multiple myeloma cell lines against the NCATS MIPE library collection: KMS20_JCRB cell viability assay (AID 1918973); also: nearly all actives have a fitted effect of over 45% in size
Method in brief: as §2

[9] = Quantitative High-Throughput drug screen in 47 multiple myeloma cell lines against the NCATS MIPE library collection: KMS26_JCRB cell viability assay (AID 1918975); also: nearly all actives have a fitted effect of over 45% in size
Method in brief: as §4

[10] = Quantitative High-Throughput drug screen in 47 multiple myeloma cell lines against the NCATS MIPE library collection: MOLP8_DSMZ cell viability assay (AID 1918977); also: nearly all actives have a fitted effect of over 45% in size
Method in brief: (§5)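 qHTS format: cells plated (500/well), pin-dosed with MIPE 4.0 compounds, kept 48 h at 37 °C. Readout was CellTiter-Glo luminescence, median RLU.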

[11] = Quantitative High-Throughput drug screen in 47 multiple myeloma cell lines against the NCATS MIPE library collection: NCIH929_DSMZ cell viability assay (AID 1918978); also: nearly all actives have a fitted effect of over 35% in size
Method in brief: as §5

[12] = Quantitative High-Throughput drug screen in 47 multiple myeloma cell lines against the NCATS MIPE library collection: MM1R_ATCC cell viability assay (AID 1918981); also: nearly all actives have a fitted effect of over 35% in size
Method in brief: as §5

[13] = Quantitative High-Throughput drug screen in 47 multiple myeloma cell lines against the NCATS MIPE library collection: LP1_DSMZ cell viability assay (AID 1918982); also: nearly all actives have a fitted effect of over 35% in size
Method in brief: as §5

[14] = Quantitative High-Throughput drug screen in 47 multiple myeloma cell lines against the NCATS MIPE library collection: JJN3_DSMZ cell viability assay (AID 1918966; also: nearly all actives have a fitted effect of over 50% in size)
Method in brief: as §2

[15] = Quantitative High-Throughput drug screen in 47 multiple myeloma cell lines against the NCATS MIPE library collection: KMS27_JCRB cell viability assay (AID 1918970); also: nearly all actives have a fitted effect of over 30% in size
Method in brief: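 Each line is seeded at 500 cells per well and treated with library compounds for 48 hours under 37 °C, 5% CO2. CellTiter-Glo is then added for 5 min at room temperature before median relative luminescence is recorded.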

[16] = Quantitative High-Throughput drug screen in 47 multiple myeloma cell lines against the NCATS MIPE library collection: KMS12PE_JCRB cell viability assay (AID 1918972); also: nearly all actives have a fitted effect of over 30% in size
Method in brief: as §3

[17] = Quantitative High-Throughput drug screen in 47 multiple myeloma cell lines against the NCATS MIPE library collection: MMM1_PLB cell viability assay (AID 1918976); also: nearly all actives have a fitted effect of over 35% in size
Method in brief: as §5

[18] = Quantitative High-Throughput drug screen in 47 multiple myeloma cell lines against the NCATS MIPE library collection: OCIMY1_PLB cell viability assay (AID 1918979); also: nearly all actives have a fitted effect of over 35% in size
Method in brief: as §5

[19] = Quantitative High-Throughput drug screen in 47 multiple myeloma cell lines against the NCATS MIPE library collection: MM1S_ATCC cell viability assay (AID 1918980); also: nearly all actives have a fitted effect of over 45% in size
Method in brief: as §5

[20] = Quantitative High-Throughput drug screen in 47 multiple myeloma cell lines against the NCATS MIPE library collection: KMS21BM_JCRB cell viability assay (AID 1918974); conditions: ATP luminescence, 48 h; viability: at 45.8 µM (top of the series) unless noted
Method in brief: as §2

Measured: Potency
Potency is read from the fitted curve at half-maximal effect.

COc1cc(C(=O)NS(=O)(=O)c2ccccc2C)ccc1Cc1cn(C)c2ccc(NC(=O)OC3CCCC3)cc12
inactive: [3]
active: [1] 10.5 µM | [2] 16.6 µM | [4] 10.5 µM | [5] 20.9 µM | [6] 8.33 µM | [7] 26.4 µM | [8] 6.62 µM | [9] 16.6 µM | [10] 18.7 µM | [11] 18.7 µM | [12] 14.8 µM | [13] 20.9 µM

COc1cccc2c(NCc3ccccc3)nc(-n3c(N)nc4ccccc43)nc12
active: [1] 3.32 µM | [2] 2.96 µM | [3] 1.87 µM | [14] 6.62 µM | [5] 7.43 µM | [6] 2.64 µM | [15] 1.05 µM | [7] 9.35 µM | [16] 2.35 µM | [8] 2.96 µM | [9] 4.69 µM | [17] 5.9 µM | [10] 3.32 µM | [11] 3.32 µM | [18] 7.43 µM | [19] 5.26 µM | [13] 9.35 µM

CCCCOc1c(C(=O)c2c(F)cc(C)cc2F)cnc2n[nH]cc12
active: [1] 3.72 µM | [2] 8.33 µM | [3] 2.96 µM | [14] 2.35 µM | [5] 4.69 µM | [6] 4.69 µM | [15] 3.72 µM | [7] 5.26 µM | [8] 4.18 µM | [9] 3.72 µM | [17] 5.26 µM | [10] 2.96 µM | [11] 1.32 µM | [19] 2.09 µM | [12] 3.72 µM | [13] 3.32 µM

O=C(Nc1cc(C(F)(F)F)cc(C(F)(F)F)c1)c1cc(Cl)ccc1O
active: [1] 1.48 µM | [2] 0.662 µM | [3] 1.05 µM | [4] 1.66 µM | [14] 1.87 µM | [15] 0.833 µM | [16] 0.526 µM | [8] 1.32 µM | [20] 0.526 µM | [9] 1.18 µM | [17] 0.296 µM | [10] 1.48 µM | [11] 1.48 µM | [18] 3.32 µM | [19] 0.59 µM | [12] 1.05 µM | [13] 0.469 µM

CC1=C(CO)C(=O)O[C@@H]([C@@H](C)[C@H]2CC[C@H]3[C@@H]4C[C@H]5O[C@]56[C@@H](O)C=CC(=O)[C@]6(C)[C@@H]4CC[C@]23C)C1
inactive: [3] | [16]
active: [1] 0.209 µM | [2] 0.209 µM | [4] 0.105 µM | [14] 0.662 µM | [6] 0.132 µM | [7] 0.372 µM | [8] 0.148 µM | [9] 0.235 µM | [17] 0.833 µM | [10] 0.132 µM | [11] 0.166 µM | [18] 0.118 µM | [19] 0.148 µM | [12] 0.132 µM | [13] 0.187 µM

O=c1[nH]nc(Sc2ncc([N+](=O)[O-])s2)n1-c1ccc2c(c1)OCCO2
active: [1] 2.09 µM | [2] 2.64 µM | [3] 5.9 µM | [4] 1.18 µM | [14] 2.09 µM | [6] 1.32 µM | [15] 6.62 µM | [7] 4.69 µM | [16] 7.43 µM | [8] 2.09 µM | [9] 1.48 µM | [17] 2.96 µM | [10] 1.48 µM | [11] 0.833 µM | [18] 3.72 µM | [19] 2.35 µM | [12] 1.32 µM | [13] 6.62 µM

CCN1CCN(CC(=O)Nc2ccc(-c3cccc4c(=O)cc(N5CCOCC5)oc34)c3sc4ccccc4c23)CC1
active: [1] 0.0526 µM | [2] 1.18 µM | [3] 0.469 µM | [14] 3.72 µM | [5] 6.62 µM | [6] 0.264 µM | [15] 0.418 µM | [7] 1.05 µM | [16] 2.35 µM | [8] 1.18 µM | [9] 1.32 µM | [17] 2.35 µM | [10] 0.526 µM | [11] 0.187 µM | [18] 5.9 µM | [19] 7.43 µM | [12] 1.48 µM | [13] 1.48 µM

CN(C)CC=CC(=O)Nc1cc2c(Nc3ccc(F)c(Cl)c3)ncnc2cc1O[C@H]1CCOC1
active: [1] 7.43 µM | [2] 8.33 µM | [3] 2.96 µM | [14] 4.69 µM | [5] 5.9 µM | [6] 1.32 µM | [15] 2.64 µM | [7] 16.6 µM | [16] 1.18 µM | [8] 2.09 µM | [20] 0.166 µM | [9] 6.62 µM | [17] 20.9 µM | [10] 18.7 µM | [11] 5.26 µM | [18] 16.6 µM | [19] 5.9 µM | [12] 13.2 µM

Nc1ccn([C@@H]2O[C@H](CO)[C@H](O)C2(F)F)c(=O)n1
active: [1] 5.9 µM | [2] 0.526 µM | [3] 0.105 µM | [4] 0.0526 µM | [5] 0.0187 µM | [6] 3.72 µM | [15] 0.0526 µM | [16] 0.0743 µM | [8] 0.418 µM | [11] 0.264 µM | [19] 0.0187 µM
